# EWS-Fli inh = EWS/Fli transcriptional activity inhibition. A673 NR0B1-luciferase reporter, viability-normalised. inhibition, % at 12.6 µM. 0.67% of 350,000 active;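 active = mean inhibition of at least 50% after viability correction, with every replicate also passing that limit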;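 note: firefly luciferase signal divided by Alamar Blue viability fluorescence both relative to DMSO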
# TRPM1 prom inh = inhibitors of MITF-driven TRPM1 promoter in melanoma cells. SK-MEL-5 TRPM1 promoter luciferase, 24 h. 0.83% of 330,000 active. inhibition, % at 12.5 µM;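 active = mean inhibition across replicates of 60% or more, whatever share of single replicates reaches that level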
# PAX8 inh HTS = inhibitors of PAX8 transcriptional activity in RMG-I cells. RMG-I TPO-luciferase reporter, SteadyGlo, 24 h. inhibition, % at 12.6 µM. 1.2% of 360,000 active;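 active = mean replicate inhibition at least 60% with every replicate also reaching 60%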;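 note: luciferase light reporting Pax8 driven TPO promoter activity; plate controls were median of neutral control wells for no effect and mitoxantrone controls for full effect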
# ABHD5-PLIN5 inh = inhibitors of human ABHD5-perilipin-5 interaction; Q00G26+Q8WTS1; Split G. princeps luciferase complementation, luminescence, 4 h; inhibition, % at 4 µM; 0.78% of 360,000 active;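 active = inhibition above the mean inhibition across every tested compound plus 3 SD, cut at about 22% in these data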;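 note: 0% = DMSO only wells and the 100% control is not disclosed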
# Peg3 promoter = Peg3 promoter activity inhibition. HeLa PEG-Prom luciferase reporter, luminescence, overnight. inhibition, % at 20 µM. 1.7% of 360,000 active;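 active = inhibition of at least 50% at 20 µM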
# Shn3 3UTR inh = Schnurri-3 reporter inhibition in Clone20 osteoblasts | 0.52% of 360,000 active | Clone20 osteoblast Shn3 3'UTR firefly luciferase, 24 h | inhibition, % at 12.5 µM | AID 588674;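 active = mean inhibition of at least 75% with every replicate also reaching 75%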;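 note: 0% = median of neutral control wells and 100% = pilot-screen positive control compound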
# Starred values were filed as active, the others as inactive; / = no result shown; ! = repeats disagree. Most compounds without a hit are left out; they make up all but 3% or so of the library.
SMILES,EWS-Fli inh,TRPM1 prom inh,PAX8 inh HTS,ABHD5-PLIN5 inh,Peg3 promoter,Shn3 3UTR inh
Cc1ccc(S(=O)(=O)N(C)C[C@H]2Oc3ccc(NC(=O)Cc4ccccc4)cc3C(=O)N([C@H](C)CO)C[C@@H]2C)cc1,1,/,84*,/,/,/
CN(C)C(=O)[C@H]1[C@H](CO)[C@H]2Cn3c(cccc3=O)[C@H]2N1CC1CCCCC1,22,/,/,/,/,/
Cc1ccc(-c2ccc3c(c2)O[C@H](CN(C)Cc2ccncc2)[C@H](C)CN([C@@H](C)CO)S3(=O)=O)cc1,-4,/,/,/,/,/
C/C=C/c1ccc([C@@H]2[C@@H](CN(CC)C(C)=O)N(S(C)(=O)=O)[C@H]2CO)cc1,-6,/,-3,/,/,/
CCCSc1nc(C)c2cc(C)cc(C)c2n1,/,-1,-19,1,-9,0
CCC(=O)NC(c1cccs1)c1ccc2cccnc2c1O (stereo not drawn),16,76*,66*,3,45,79
CN(C)c1ccc(N=Nc2ccc(S(N)(=O)=O)cc2)cc1,/,-71,-195,7,-235,-88
O=C(Nc1nc2ccccc2[nH]1)c1ccc(Cl)cc1,53*,2,-25,1,-77,3
COc1ccc(-c2oc(NC(=O)CCl)c(C#N)c2-c2ccc(OC)cc2)cc1,/,43,40,6,102*,/
Cc1cccc(Nc2nc(N3CCOCC3)nc(N3CCOCC3)n2)c1,1,-16,-15,-19,7,35
CN1C(=O)c2cc(NC(=O)Cc3ccccc3)ccc2OC[C@H]2O[C@@H](CC(=O)NCc3ccc(Cl)cc3)CC[C@H]21,2,/,27,/,/,/
CO[C@@H]1CC[C@H]2CCN(C)C(=O)[C@H](C)CN(C)C(=O)c3cc(C#N)ccc3OC[C@@H]1O2,-61,/,-2,/,/,/
O=C1c2ccc(-c3nc4ccccc4o3)cc2C(=O)N1Cc1ccccc1,/,10,64*,-3,21,-6
C[C@@H]1CN([C@H](C)CO)C(=O)c2cc(NC(=O)CCC(F)(F)F)ccc2O[C@@H](C)CCCCO[C@@H]1CN(C)Cc1ccc(C(F)(F)F)cc1,-3,/,83*,/,/,/
COc1ccc(-c2ccc3c(c2)[C@@H]2[C@@H](CCN2C(=O)C2CCCC2)[C@H](CO)N3C)cc1,-1,/,76*,/,/,/
CCN1C(=O)[C@H]2[C@@H](c3ccc(-c4ccc(OC)cc4)cc3)N3CCC[C@@]3(C(=O)OC)[C@H]2C1=O,-6,-18,-14,4,-10,90*
C[C@H]1CN([C@@H](C)CO)C(=O)CCCn2nncc2CO[C@@H]1CN(C)C(=O)Nc1cccc(C(F)(F)F)c1,0,/,4,/,/,/
O=C(Nc1ccccc1N1CCOCC1)c1cnccn1,/,6,-6,-5,7,-2
C[C@H]1CN([C@@H](C)CO)C(=O)Cc2cc(NS(=O)(=O)c3ccc(Cl)cc3)ccc2O[C@@H]1CN(C)Cc1ccc(Oc2ccccc2)cc1,60*,/,48,/,/,/
CC1(C)CC(=O)C(C(c2cc([N+](=O)[O-])ccc2Cl)C2C(=O)CC(C)(C)CC2=O)C(=O)C1,-8,/,-4,6,-1,/
C[C@@H]1CCCCO[C@H](CN(C)S(=O)(=O)c2ccc(Cl)cc2)[C@H](C)CN([C@@H](C)CO)C(=O)c2cc(NC(=O)Nc3ccc(F)cc3)ccc2O1,5,/,70*,/,/,/
CCOC(=O)c1[nH]c2cc3c(cc2c1NC(=O)CN1CCc2ccccc2C1)OCO3,/,13,/,7,68*,25
O=C(C[C@H]1C[C@@H]2c3cc(NC(=O)C4CCC4)ccc3O[C@@H]2[C@H](CO)O1)NCC1CC1,-1,/,-7,/,/,/
CC(C)=CCC/C(C)=C/CNC(=O)CC1C[C@H](C(=O)N(C(C)C)C(C)C)[C@@]2(C)c3[nH]c4ccccc4c3CCN2C1=O (stereo partly drawn),4,1,-17,-11,89*,58
CCSc1nc(-c2ccccc2)c2cc(Cl)ccc2n1,3,-1,-20,-1,14,8
SMILES,EWS-Fli inh,TRPM1 prom inh,PAX8 inh HTS,ABHD5-PLIN5 inh,Peg3 promoter,Shn3 3UTR inh
C[C@H](CO)N1C[C@H](C)[C@@H](CN(C)C(=O)Nc2ccc(C(F)(F)F)cc2)OCCCC[C@H](C)Oc2ccc(NC(=O)CCC(F)(F)F)cc2C1=O,2,/,35,/,/,/
Cn1ccsc1=NC(=O)c1ccc(Cl)c([N+](=O)[O-])c1,-44,-59,-45,4,-147,-60
COC(=O)[C@]12CCCCC=C1N(Cc1ccco1)C(=O)[C@H](CC(=O)N1CCN(C(=O)c3ccco3)CC1)C2,-4,/,85*,-1,/,/
Cc1ccc(C(=O)COC(=O)c2ccc3c(c2)C(=O)N(c2cccc4ncccc24)C3=O)cc1,4,44,13,6,102*,13
C[C@H](CO)N1C[C@H](C)[C@@H](CN(C)S(=O)(=O)c2cn(C)cn2)Oc2c(NC(=O)C3CCOCC3)cccc2C1=O,-7,/,/,/,/,/
Cc1cccc2sc(N(CCCN(C)C)C(=O)c3nc4ccccc4s3)nc12,/,73*,/,1,48,14
C[C@@H]1CN([C@@H](C)CO)C(=O)c2cc(NC(=O)Nc3ccc(F)cc3)ccc2O[C@@H](C)CCCCO[C@H]1CN(C)Cc1ccc(C(F)(F)F)cc1,15,/,84*,/,/,/
COc1ccccc1NC(=O)Nc1nc(C(N)CC(C)C)cs1 (stereo not drawn),11,/,4,6,61*,8
Nc1c(C(=O)NCc2ccc3c(c2)OCO3)c2nc3ccccc3nc2n1CCCN1CCOCC1,/,-7,/,13,29,8
Cc1ccc(Cl)cc1N1CCN(C(=O)c2noc(C(C)C)c2[N+](=O)[O-])CC1,56*,8,119*,3,4,1
COC(=O)C1=C(C)N(Cc2ccc(C(F)(F)F)cc2)C(=NCc2ccccc2)NC1c1cccc(Cl)c1 (stereo not drawn),34,/,100*,/,/,/
CN(C)/C=C/c1c([N+](=O)[O-])c2ccc(O)cc2n1-c1ccccc1,-14,-12,2,2,52*,4
C[C@@H]1CN([C@H](C)CO)C(=O)Cc2cc(NC(=O)Nc3ccccc3)ccc2O[C@@H]1CN(C)Cc1ccc(Oc2ccccc2)cc1,19,/,9,/,/,/
CC(C)=CCN(C(=O)C#Cc1ccccc1)[C@H](CO)c1ccccc1,42,/,105*,/,/,/
COc1ccc(C2=Nn3c(nnc3-c3ccccc3F)SC2)cc1OC1CCOC1 (stereo not drawn),60*,27,-13,-1,27,24
CC(=O)Nc1cc(-c2cccc(C(=O)NCCN(C)C)c2)cn2c(-c3cccc(C(F)(F)F)c3)cnc12,55*,/,106*,4,99*,3
OCCN1CCN(CC/C=C2/c3ccccc3Sc3ccc(Cl)cc32)CC1,4,0,9,5,87*,-13

# From PubChem
